The values below come from PubChem BioAssay AID1645855 (Buhrlage Lab, Dana-Farber Cancer Institute and Novartis …, 2021).

As a reminder, the inhibition is the relative decrease from the control value, in per cent.

Among all 47,000 compounds or so, about 3,100 (6.6%) were called active. The sample holds actives, similar compounds and a random draw of the others, so the mix is not that of the screen. Unmarked numbers belong to inactive results. Cut-off read from the data, not from the text of the source: active = inhibition above about 30%; inactive = the rest.

The target in this assay is Ubiquitin carboxyl-terminal hydrolase 17-like protein 5 (Homo sapiens) (UniProt A8MUK1). Nature of the assay: blocks human USP17 ubiquitin-rhodamine cleavage (AID 1645855). Conditions: purified USP17, Ub-rhodamine cleavage fluorescence, 3 h; at 50 µM; stronger effect = higher value.
Sequence of Ubiquitin carboxyl-terminal hydrolase 17-like protein 5 (Homo sapiens) (A8MUK1 whole entry, looked up): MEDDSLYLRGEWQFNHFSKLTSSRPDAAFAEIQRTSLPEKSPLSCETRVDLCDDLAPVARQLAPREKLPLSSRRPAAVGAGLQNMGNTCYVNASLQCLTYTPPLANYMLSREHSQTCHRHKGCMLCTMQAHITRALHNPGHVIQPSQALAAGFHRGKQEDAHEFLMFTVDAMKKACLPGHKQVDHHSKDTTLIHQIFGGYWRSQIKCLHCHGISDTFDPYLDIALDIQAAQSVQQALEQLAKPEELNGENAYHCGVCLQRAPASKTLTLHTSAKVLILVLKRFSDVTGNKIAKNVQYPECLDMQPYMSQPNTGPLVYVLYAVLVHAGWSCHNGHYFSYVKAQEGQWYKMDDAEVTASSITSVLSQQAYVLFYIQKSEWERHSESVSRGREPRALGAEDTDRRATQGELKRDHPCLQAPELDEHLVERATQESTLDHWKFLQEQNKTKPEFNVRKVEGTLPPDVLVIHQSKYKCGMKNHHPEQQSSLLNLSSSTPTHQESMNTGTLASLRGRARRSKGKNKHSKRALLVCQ
For `O=C(Nc1c(C(=O)N2CCOCC2)oc2ccccc12)c1ccccc1F`, the inhibition was -1.41%. Consider `CC(C)NC(=O)CN1C(=O)CC(C)Sc2ccc(S(=O)(=O)N3CCCCC3)cc21` (stereo not drawn), for which the inhibition is 43.8% (active).

`CCN1CCN(S(=O)(=O)c2ccc3c(c2)CC(C)N3C(=O)C2CC2)CC1` (stereo not drawn): the inhibition is 2.74%. On to `COc1ccccc1NC(=O)N1CCN(Cc2nc3ccccc3o2)CC1`, for which the inhibition is -4.24%. Consider `Cc1ccc(CNC(=O)CCNc2cc(C)nc3nc(-c4cccnc4)nn23)cc1`, for which the inhibition was 6.35%. Consider `O=C(Cc1cccc(F)c1)NC1(c2nc(C3CC3)no2)CCCCC1`, for which the inhibition is 5.03%. Regarding `O=C(Cc1cccc2ccccc12)Nc1nc2ccc(F)cc2s1`, the inhibition was 23.9%. Then `CC(=O)Nc1ccc(-n2cnc(C(=O)NCc3ccc(C)cc3)c2)nc1`, with 64.2% (active); and `CCn1nccc1C1CCCN1C(=O)Nc1ccc(Cl)cc1` (stereo not drawn), with 1.51%; and `O=CN1c2ccccc2NC(=O)CC1c1ccccc1` (stereo not drawn), with -3.98%.

`O=C(c1ccc(OC2CCN(C(=O)C3CCC3)CC2)nc1)N1CCOCC1`: the inhibition was -14.4%.

For `Cc1ccc(Cc2nc(CC(=O)Nc3ccc(F)cc3F)n[nH]2)cc1`, the inhibition is 12.8%. As to `Cc1cc(C)c2nc3c(cc2c1)CN(Cc1ccco1)C(=O)O3`, the inhibition is 51.9% (active). In the case of `CC(C)=CCc1cc(O)ccc1O`, the inhibition is 4.38%. As for `O=c1ccc(-c2nc(-c3cnccn3)no2)cn1Cc1ccccc1C(F)(F)F`, the inhibition was 7.06%. As for `CSc1nccc(-c2ccc(F)cc2)c1C#N`, the inhibition is 82.5% (active). Regarding `CC(=O)N1CCc2cc(C(O)CN3CCN(c4ccccc4)CC3)ccc21` (stereo not drawn), the inhibition is 47.6% (active). The value for `COc1ccc(-c2cc(C(=O)Nc3sccc3C(N)=O)c3ccccc3n2)cc1` was -139%; that for `COc1ccc(C2C3=C(CC(c4ccc(Cl)cc4)CC3=O)Nc3ccccc3N2C(=O)c2ccc(Cl)c(Cl)c2)cc1` (stereo not drawn) was -7.25%. For `CCOc1ccccc1NC(=O)Nc1cc(-c2nc3ccccc3o2)ccc1OC`, the inhibition is 57.1% (active).

For `CC(C)OCCCn1c(=O)c2ccccc2n2c(CCC(=O)NCCN3CCN(c4cccc(Cl)c4)CC3)nnc12`, the inhibition is 8.41%. For `COc1cccc(Cc2cncc(C(=O)N3CCNC(=O)C3)c2)c1`, the inhibition is 6.62%.

Turning to `Cc1nc(SCc2ccc([N+](=O)[O-])cc2)c2oc3ccccc3c2n1`, the inhibition is 12.4%.

As to `CC1CCc2c(cnc3c(C(=O)NCCc4ccccc4)cnn23)C1` (stereo not drawn), the inhibition was -1.68%. For the molecule `Cc1ccc(S(=O)(=O)Nc2nc3ccccc3n3nnnc23)cc1`, the inhibition is -34.7%. As to `O=C(CN1CCC(c2nc(-c3ccccc3)no2)CC1)Nc1ccccc1`, the inhibition was -26.4%. For the molecule `CC(=O)N1c2ncnn2C(c2ccc(Cl)cc2)CC1c1ccc(Cl)cc1` (stereo not drawn), the inhibition was -2.75%. Consider `COc1ccc(-c2nc(N(Cc3ccccc3)C(=O)CN3CCOCC3)sc2C)cc1`, for which the inhibition was -13.9%. Turning to `CC(=O)Nc1nsc(N2CCC(C(=O)NCc3cccc(C)c3)CC2)n1`, the inhibition was -1.72%. For `COc1cccc(-c2cc(C(=O)N3CCN(c4ccc(N5CCOCC5)nn4)CC3)[nH]n2)c1`, the inhibition was 33.1% (active). The value for `COc1ccccc1Cc1cnc(C2CCCN(C(=O)c3ccnc(C)n3)C2)o1` (stereo not drawn) was -2.9%; that for `O=C(c1cccnc1)N1CC[C@@H]2CNS(=O)(=O)[C@@H]2CC1` was -5.34%.

With `Cc1nn(-c2ccc(F)cc2F)c2c1C(C(=O)c1ccc3c(c1)OCO3)CC(=O)N2` (stereo not drawn), the inhibition is 9.19%. Consider `COc1ccc(N2CCN(Cc3cc(=O)oc4cc(O)ccc34)CC2)cc1`, for which the inhibition is 4.8%. As for `FC(F)(F)Oc1ccc2[nH]c3c(c2c1)CNCC3`, the inhibition was 7.52%. For the molecule `CC(C)Cc1nc2sc3c(NCc4ccco4)ncnc3c2c2c1CCC2`, the inhibition was 43.3% (active). Take `CNc1nc2c(c(=O)n1-c1ccccc1)CCN(S(C)(=O)=O)C2`: the inhibition is 4.69%. `Cc1c(N2CCN(S(=O)(=O)c3ccc(C(C)C)cc3)CC2)c(=O)n(C)c(=O)n1C`: the inhibition was -2.36%. Turning to `COc1ccccc1Cn1cnc2c([nH]c3cc(OC)c(OC)cc32)c1=O`, the inhibition was 58% (active). Then `CC(C)OC(=O)c1cc2c(ccn2-c2ccc(F)cc2)n1Cc1ccccn1`, with 9.79%; and `O=C(c1ccc(N2CCCC2)nn1)N1CCN(c2ccccn2)CC1`, with -6.98%; and `Cc1ccc2nc(CCC(=O)NCc3ccc(F)cc3F)n(C)c(=O)c2c1`, with 10.9%. Then `CCn1c(CC(=O)Nc2ccccc2)nnc1SCC(=O)N1CCOCC1`, with 1.1%; and `O=C1NC(c2ccccc2)=N/C1=C/c1ccc(F)cc1`, with 39.9% (active); and `O=C(Nc1ccc2c(c1)OCO2)c1sc2cc(Cl)ccc2c1Cl`, with -7.31%. For `COc1ccc(-c2cc(C(=O)Nc3cccc(C)c3C)c3ccccc3n2)cc1OC`, the inhibition was -1.61%. As for `COc1cccc(NC(=O)c2nn(-c3ccc(F)cc3)c(OC)cc2=O)c1`, the inhibition is -0.739%. As to `COc1cc(Cl)c(NC(=O)c2cc(-c3ccccn3)n[nH]2)c(OC)c1`, the inhibition was 47.4% (active).

As for `Cc1noc2nc(C3CC3)cc(C(=O)Nc3nc4ccccc4s3)c12`, the inhibition is -4.21%. The value for `CC1=C(C(=O)Nc2ccccc2)C(c2cccnc2)n2nc(CCCO)nc2N1` (stereo not drawn) was -9.97%; that for `c1cc2c(cc1-c1nn[nH]n1)OCO2` was -14.4%.

With `O=S(=O)(c1ccc(S(=O)(=O)N2CCN3CCCC3C2)cc1)N1CCOCC1` (stereo not drawn), the inhibition is -8.52%. For `Cn1c(=O)n(CCCO)c(=O)c2c1nc1n2CCCN1c1ccccc1`, the inhibition was 9.32%. On to `O=c1c2ccccc2n(Cc2ccccc2Cl)c(=O)n1Cc1ccco1`, for which the inhibition was -8.56%. Take `COc1ccc(CCNC(=O)c2ccccc2OCc2ccc(F)cc2)cc1`: the inhibition was 16.7%. Take `O=C(Cc1ccccc1Cl)Nc1ccc(N2CCOCC2)cc1`: the inhibition was 31.6% (active). As for `CC(C)c1ccc(S(=O)(=O)N[C@H](C)C(=O)NCc2cscn2)cc1`, the inhibition is 6.37%. As to `CN1CCn2c(-c3cccnc3)cnc2C12CCN(Cc1cccnc1)CC2`, the inhibition was -23.9%. Regarding `COc1ccccc1CNC(=O)C1CCN(S(C)(=O)=O)c2ccccc2O1` (stereo not drawn), the inhibition was 1.45%. With `Cn1cc(CN2CCC3(CC2)Nc2cc(Cl)ccc2C2=NCCN23)cn1`, the inhibition was -4.3%. The value for `CC(=O)Nc1ccc(S(=O)(=O)NCCSc2ccc(C)cc2)cc1` was -12.3%; that for `CC1CCN(c2ncc3c(n2)CCC(C(=O)NC(C)c2cccnc2)C3)CC1` (stereo not drawn) was -33.2%. As for `O=C(CCc1nnc2ccc(N3CCCCC3)nn12)Nc1ccc(S(=O)(=O)N2CCCCCC2)cc1`, the inhibition is 16.3%. Consider `O=C1Nc2ccccc2C1c1c(-c2ccccc2Cl)[nH]c2[nH]c(=O)[nH]c(=O)c12` (stereo not drawn), for which the inhibition was 8.48%. Then `CCc1nc(SCC(=O)Nc2cccc3ccccc23)c2oc3ccccc3c2n1`, with 30.1% (active). For the molecule `Cn1c(=O)c2c(SCC(=O)N3CCC(Cc4ccccc4)CC3)nc(-c3cccs3)nc2n(C)c1=O`, the inhibition is 2.08%.

Regarding `COc1cccc(CC2(NC(=O)c3ccccc3)N=C3C=CC=CN3C2=O)c1OC` (stereo not drawn), the inhibition is 16.5%.

Take `COc1cc2c(cc1OC)CN(C(=O)c1cc(=O)c3ccccc3o1)CC2`: the inhibition is 8.62%. The value for `O=C(Cn1c(=O)n(Cc2ccc3c(c2)OCO3)c(=O)c2cccnc21)Nc1ccc(F)cc1` was 14.6%. Take `COc1ccc(CN=C2NS(=O)(=O)C(c3ccc(F)cc3)=C2C)cc1OC`: the inhibition is 66.4% (active). Then `CC(C)(C)c1cc2n(n1)CCN(Cc1ccccc1C(F)(F)F)C2`, with -4.87%; and `O=C(N[C@@H](C(=O)O)c1ccccc1)[C@@H](Cc1ccccc1)n1c(=O)[nH]c2ccccc2c1=O`, with 9.14%. Then `COc1ccc(-c2nc(C3CC(=O)N(c4ccccc4)C3)no2)cc1` (stereo not drawn), with 7.38%; and `Cc1nn(-c2ccccc2)c(C)c1S(=O)(=O)Nc1ccccc1C(N)=O`, with 7.84%. Consider `O=C(Nc1nc(-c2ccc3c(c2)CCN3C(=O)c2ccccc2F)cs1)c1cccnc1`, for which the inhibition is 77.7% (active). Regarding `CC(CCc1ccccc1)NC(=O)/C=C/c1cccc([N+](=O)[O-])c1` (stereo not drawn), the inhibition is 6.91%.

As to `O=c1oc2cccnc2n1Cc1ccccc1F`, the inhibition was 13%. As to `O=C(O)COCC(=O)Nc1scc2c1c(=O)oc1ccccc12`, the inhibition is 15.1%.

Regarding `Cc1ccn2c(NCCc3ccccc3)c(-c3ccc(O)cc3)nc2c1`, the inhibition is 20.5%. Turning to `COc1ccc(CNC(=O)c2ccccc2-c2ncc(-c3ccccc3)o2)cc1`, the inhibition is 37.9% (active).

Regarding `COCCCN1CC(=O)N2C(c3cccc([N+](=O)[O-])c3)c3[nH]c4ccccc4c3C[C@@H]2C1=O` (stereo partly drawn), the inhibition is -12.6%.

Turning to `CNc1nc2c(c(=O)n1-c1ccccc1OC)CCN(C(=O)N1CCOCC1)C2`, the inhibition was -2.32%. Consider `N#Cc1ccc(NC(=O)Nc2cccn(Cc3ccccc3F)c2=O)cc1`, for which the inhibition was 93.3% (active). Consider `NC(=O)c1ccccc1NC(=O)C1CN(c2nc3c(F)cccc3s2)C1`, for which the inhibition was 31% (active). For the molecule `CCc1nnc(NC(=O)c2cc(-c3ccc(C)c(C)c3O)n[nH]2)s1`, the inhibition was 16.7%.

Turning to `COc1cccc(C(=O)N2CCN(c3nc(-c4ccc(Cl)cc4)no3)CC2)c1OC`, the inhibition is 8.11%.

As to `Cc1ccc(NC(=O)CCC(=O)N(c2ccccc2)c2ccccc2)cc1Cl`, the inhibition was 6.95%.

Turning to `Cc1ccc(S(=O)(=O)CC(=O)Nc2sc(C)c(C)c2C(N)=O)cc1`, the inhibition was -27.2%.

Take `COc1ccccc1CC(=O)N1C[C@@H]2C[C@H]1C[C@@H]2NC(=O)c1ccccc1`: the inhibition was 15.2%.

As to `CCc1cccc(C)c1NC(=O)Cn1nc2ccc(C(=O)NCc3ccccc3)cn2c1=O`, the inhibition was 16.4%.

Take `Cc1ccc(C)c(S(=O)(=O)Nc2ccc(C(=O)NCc3ccc(F)cc3)cc2)c1`: the inhibition was -4.3%.

`CC1=C(c2ccc(C)cc2)S(=O)(=O)NC1=NCc1cccc(Br)c1`: the inhibition was 46% (active). The value for `COc1ccccc1N1CCN(C(=O)CSc2cc(=O)n(C)c3cc(Cl)ccc23)CC1` was -7.92%; that for `COc1cc(CNc2nn[nH]n2)ccc1OCc1ccc(C)cc1` was 5.1%. The value for `O=C(Cc1c[nH]c2ccccc12)N1CCc2cc(-c3ccno3)ccc21` was -26.7%; that for `CC1=C(C(=O)Nc2ccccc2)C(c2ccc(OCc3c(Cl)cccc3Cl)cc2)n2ncnc2N1` (stereo not drawn) was 69.4% (active); that for `NC(=O)c1ccccc1OCC(=O)Nc1cc(Cl)ccc1Oc1ccccc1` was -1.08%. `CC1CCN(c2nc(F)c3c(c2F)S(=O)(=O)CCN3Cc2cccnc2)CC1`: the inhibition is 50.9% (active).
